The whole screen tested about 5,500 compounds, of which about 2,000 (36%) were called active. Not shown: some 18% with an inconclusive outcome. No stated cut-off is given here; in the data, active means normalized growth mostly below about 0.91 (no sharp cut-off); inconclusive means no clear call, values can overlap the other calls; inactive means mostly above about 0.92. This is one part of the list.
Assay: chemical genetic growth profiling, strain panel (AID 1159580);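 further: tested at 20 µM; growth read once vehicle control cultures reached saturation at 30 °C; 1 = growth at the plate median or of vehicle wells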
Settings: S. cerevisiae deletion strains, growth OD

Measured: normalized growth

CC1(C)C2CCC1(C)C(O)C2 (stereo not drawn)
inactive: locus YHR030C, strain SLT2, stronger effect = lower value 0.98 | locus YHR079C, strain IRE1, stronger effect = lower value 0.981 | locus YJL095W, strain BCK1, stronger effect = lower value 0.999 | locus YJR066W, strain TOR1, stronger effect = lower value 0.923 | locus YLR113W, strain HOG1, stronger effect = lower value 0.991 | locus YNL183C, strain NPR1, stronger effect = lower value 0.947 | locus YOR231W, strain MKK1, stronger effect = lower value 0.992 | locus YPL256C, strain CLN2, stronger effect = lower value 0.993

Source: PubChem BioAssay AID1159580 (chemical genetic matrix, 2015)
